# Test results: PubChem BioAssay AID2778 (National Center for Advancing Translational Sciences (NCATS), 2010)
# Inconclusive results are not listed. The source made the active and inactive calls. Calls come from the whole dose curve; as a rule, active = well fitted inhibition curve with a large enough effect; inconclusive = small, poorly fitted or top-dose-only effect, or effect the other way; inactive = flat fitted curve, though single readings scatter. Positions of bridges follow the written chain, without caps; N, C: chain ends. Non-standard residues stand in square brackets, D forms with d. Residues, ends and D or L forms follow the SMILES beside them. *: point of attachment. Octanoyl(6-Me) = CCC(C)CCCCC(=O)*; Dab = NCC[CH](N)C(=O)O
# Target: Menin (Homo sapiens) (UniProt O00255)
# Test: Confirmation of Inhibitors Targeting the Menin-MLL Interaction in MLL Related Leukemias: Confirmation in an HTRF (commercial TR-FRET) Assay using His-tagged menin and biotin-labeled MLL peptide
# Conditions: His-menin / biotin-MLL peptide binding; series mostly up to 126 µM; activity change, negative = inhibition: at the top concentration
# In short: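 HTRF: His6-menin (200 nM) and biotin-MLL-w.t. peptide (80 nM) preincubated 15 min, then compounds 1 hr at ambient, before Eu-cryptate anti-His (3.5 nM) and streptavidin-XL665 (10 nM) for 1 h; 50 mM Tris-HCl pH 7.5, 50 mM NaCl, 1 mM DTT, BSA.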
# % is set by controls: 0 for no effect and ±100 for the full control effect; potency is the fitted concentration of half-maximal effect.
# Menin (Homo sapiens), sequence (O00255 whole entry, looked up): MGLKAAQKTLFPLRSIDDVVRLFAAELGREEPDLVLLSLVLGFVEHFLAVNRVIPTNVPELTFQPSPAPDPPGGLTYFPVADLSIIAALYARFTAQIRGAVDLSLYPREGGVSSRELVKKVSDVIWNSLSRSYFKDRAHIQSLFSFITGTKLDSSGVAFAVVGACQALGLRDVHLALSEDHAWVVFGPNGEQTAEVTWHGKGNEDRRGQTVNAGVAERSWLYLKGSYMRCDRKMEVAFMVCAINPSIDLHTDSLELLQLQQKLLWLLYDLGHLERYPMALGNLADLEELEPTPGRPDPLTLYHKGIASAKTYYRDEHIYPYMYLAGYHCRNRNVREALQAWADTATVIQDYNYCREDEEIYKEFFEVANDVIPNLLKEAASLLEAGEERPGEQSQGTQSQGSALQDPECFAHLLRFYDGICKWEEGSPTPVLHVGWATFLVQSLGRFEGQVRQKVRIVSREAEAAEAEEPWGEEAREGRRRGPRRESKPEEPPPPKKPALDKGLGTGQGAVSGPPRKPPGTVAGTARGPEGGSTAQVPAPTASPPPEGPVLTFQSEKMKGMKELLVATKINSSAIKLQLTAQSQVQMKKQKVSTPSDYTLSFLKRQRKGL
Compound,"activity change, negative = inhibition",Potency
O=C(Cn1nc(-c2ccccc2)ccc1=O)N1CCCCC1,3.9% [at 383 µM] (inactive),
O=C(C1CCCN(Cc2cccc(Cl)c2)C1)N1CCCCC1 (stereo not given),1.08% (inactive),
COc1ccc(CN2CCN(C(C)C(=O)N(C)Cc3cccc(F)c3)CC2)cc1OC (stereo not given),-4.13% (inactive),
O=C(CSc1nnc(-c2c[nH]c3ccccc23)o1)N1c2ccccc2CCc2ccccc21,-26.4% (inactive),
CC1(C)CN=C(N2CCN(c3ncnc4sc5c(c34)CCCC5)CC2)S1,,28.2 µM (active)
O=C(CSc1nnnn1-c1ccc(O)cc1)N1N=C(c2ccc3ccccc3c2)CC1c1ccccc1 (stereo not given),-19.9% (inactive),
Cc1cc2c(N)cccc2nn1,16.7% (inactive),
O=C(COC(=O)c1ccc(NS(=O)(=O)c2cccs2)cc1)Nc1nc2c(F)c(F)c(F)cc2s1,,39.8 µM (active)
COc1ccc(NC(=O)N2CC[C@@]3(CCCN(C(=O)c4csnn4)C3)C2)cc1,-2.47% (inactive),
CCC(C)CCCCC(=O)NC(CCN)C(=O)NC(C(=O)NC(CCN)C(=O)NC1CCNC(=O)C(C(C)O)NC(=O)C(CCN)NC(=O)C(CCN)NC(=O)C(CC(C)C)NC(=O)C(Cc2ccccc2)NC(=O)C(CCN)NC1=O)C(C)O (stereo not given) ({Octanoyl(6-Me)}-[Dab]T[Dab][Dab][Dab]FL[Dab][Dab]T; lactam 4-C; configuration not given here),-21.9% (inactive),
COCCn1c(C)c(C)c2c(NCCc3ccccc3)ncnc21,5.34% (inactive),
COC(=O)C1[C@H]2SC(C)(C)C(C(=O)OC)N2C(=O)N1Cc1nc2ccccc2s1 (stereo not given in full),5.96% (inactive),
OC(c1ccccn1)(c1ccccn1)c1ccccn1,-6.19% [at 383 µM] (inactive),
CCc1cc2c(N3CCN(c4nnc(CC)s4)CC3)ncnc2s1,,25.1 µM (active)
CN(C)/C=C(/C(=O)c1ccc(Cl)cc1)S(=O)(=O)c1ccc(Cl)cc1,1.54% [at 383 µM] (inactive),
CCCCC(=O)NC(=S)Nc1nnn(CCC)n1,8.69% (inactive),
O=[N+]([O-])CC(c1ccccc1)P(=O)(c1ccccc1)c1ccccc1 (stereo not given),0.121% (inactive),
COc1ccc2nc(NC(=O)CSc3nnc(N)s3)sc2c1,-7.53% (inactive),

Compound,"activity change, negative = inhibition",Potency
NC(=O)c1cc2ccccc2o/c1=N/NC(=O)c1cccc(F)c1,12.1% (inactive),
CC(=O)O[C@H]1CSC[C@H]1NC(=O)c1ccccc1,5.21% (inactive),
COc1cc(NC(=O)c2cccnc2)c(OC)cc1NC(=O)c1ccc(Br)cc1,-9.27% (inactive),
Cc1nc2oc3c(NCC4CCCO4)ncnc3c2c2c1COC(C)(C)C2 (stereo not given),11.4% (inactive),
CCCn1c(=O)c(C(=O)Nc2ccccc2C(=O)OCC)c(O)c2ccccc21,2.41% [at 383 µM] (inactive),
CCOC(=O)CCC(=O)NCc1ccc2c(c1)cc(C)n2C,-0.84% (inactive),
COCC(=O)Nc1cccc2ccccc12,-1.3% (inactive),
CN(C)c1ccc(N=Nc2ccc(C(=O)O)cc2)cc1,4.67% (inactive),
O=C(CSc1nc(O)cc(=O)n1-c1ccccc1)c1ccc(Br)cc1,-24.8% (inactive),
CN1C[C@@H]2C[C@H]1CN2c1cc2c(cc1F)c(=O)c(C(=O)O)cn2C1CC1,5.01% (inactive),
O=C(NC(=S)Nc1nc(-c2ccc(Br)cc2)cs1)c1cccnc1,-24.2% (inactive),
CN(C)CCCNCC(=O)c1c(-c2ccccc2)n(C)c2ccccc12,3.68% (inactive),
COc1cccc(NC(=O)N2CCCc3ccccc32)c1,4.66% (inactive),
Cc1cccc(NC(=S)NC(NC(=O)OCc2ccccc2)C(Cl)(Cl)Cl)c1 (stereo not given),-17.5% [at 383 µM] (inactive),
Cc1ccc(C)n1-c1ccc(N(C)C)cc1,5.34% (inactive),
O=C(NCC1CCCO1)c1ccc(OC2CCN(C(=O)C3CC3)CC2)cc1 (stereo not given),2.92% (inactive),
COc1ccc(CNC(=O)C(c2ccc(O)cc2)N(Cc2ccco2)C(=O)c2snc(C(N)=O)c2N)cc1 (stereo not given),-9.89% (inactive),
